Laboratory results reported in the supplement of paper PMC3334620.
In all, about 33,000 sequences were measured (“E-score (-0.5 to 0.5)”: median about -0.021, highest 2% from about 0.32 on). The entries come from a sample that favours the highest values as a whole.

molecular target: T1, Zap1 (UniProt P47043); experiment: PBM E-score (8-mer binding enrichment) (E-score (-0.5 to 0.5)); higher = stronger / more preferred TF binding; conditions: protein concentration: 200 nM; construct: GST-full length
T1 sequence: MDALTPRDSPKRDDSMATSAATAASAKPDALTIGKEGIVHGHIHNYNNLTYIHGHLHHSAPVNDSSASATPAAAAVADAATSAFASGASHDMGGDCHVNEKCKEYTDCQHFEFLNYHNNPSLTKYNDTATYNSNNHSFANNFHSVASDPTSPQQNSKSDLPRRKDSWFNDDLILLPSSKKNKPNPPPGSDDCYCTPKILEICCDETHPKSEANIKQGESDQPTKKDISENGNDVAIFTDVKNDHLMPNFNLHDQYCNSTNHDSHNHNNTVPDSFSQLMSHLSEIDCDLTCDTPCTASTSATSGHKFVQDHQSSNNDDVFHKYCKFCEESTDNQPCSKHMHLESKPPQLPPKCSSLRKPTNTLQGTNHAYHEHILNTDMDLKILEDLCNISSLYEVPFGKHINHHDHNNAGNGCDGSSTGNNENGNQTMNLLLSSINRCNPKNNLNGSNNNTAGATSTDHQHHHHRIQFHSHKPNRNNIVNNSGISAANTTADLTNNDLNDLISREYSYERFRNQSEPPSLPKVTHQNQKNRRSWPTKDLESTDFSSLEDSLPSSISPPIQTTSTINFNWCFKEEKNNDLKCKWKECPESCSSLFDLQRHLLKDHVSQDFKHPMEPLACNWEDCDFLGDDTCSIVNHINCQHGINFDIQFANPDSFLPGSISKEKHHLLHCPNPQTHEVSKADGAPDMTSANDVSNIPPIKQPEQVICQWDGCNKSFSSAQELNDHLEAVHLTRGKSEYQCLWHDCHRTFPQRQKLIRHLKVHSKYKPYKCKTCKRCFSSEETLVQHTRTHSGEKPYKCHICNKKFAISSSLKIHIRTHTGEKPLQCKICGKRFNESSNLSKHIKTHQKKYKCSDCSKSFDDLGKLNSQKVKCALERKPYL
Method: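 Universal 'all 10-mer' protein binding microarrays (Agilent AMADID 015681) probed with GST-tagged S. cerevisiae TFs (full-length or DBD) made by in vitro transcription/translation (PURExpress), about 100-200 nM. Bound TF was detected with fluorescent anti-GST. Each ungapped 8-mer (which stands for itself and its reverse complement) is scored by the PBM enrichment score (E-score), a modified Wilcoxon-Mann-Whitney statistic from -0.5 to +0.5, computed with the Universal PBM Analysis Suite. Scale: above 0.35 generally sequence-specific binding.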

Sequence	PBM E-score
CGGTTGCA	-0.0132
GCGGGGCC	-0.0181
CCAGGGTA	0.323
CGTACTTC	-0.125
CGACCTAC	-0.114
TCACGCAA	0.0552
CGGTGCTC	0.123
CCACAACC	0.411
CTATGATA	0.00378
AATAACAA	0.0521
GTATTCAA	0.123
AGGCTAGA	-0.15
AATTCACC	0.0819
AGCTAAAC	-0.144
TATGTGGA	-0.0214
AGAGGCCG	-0.144
ACCTTGGA	0.195
AGTGACAC	-0.119
GAATAAGC	-0.182
CACCTCTG	-0.0642
AGGTACCG	0.43
CGTTGTTA	0.102
GGGTTTAA	0.242
ACCCCTCT	0.174
CCCCTACC	0.0857

Sequence	PBM E-score
AGGGTCGC	0.364
ACCCAGCC	-0.139
ATAGGAAC	0.0152
ACCTTAAT	0.302
GCGGGTCA	0.367
AACTAATA	0.314
AGGATTAA	-0.0423
ATGTCGCG	0.0309
GAGCTAGC	-0.179
AACCCGCA	0.314
GCTGGTGA	0.0777
ACGGTTAG	0.223
ATCAGTAC	-0.0201
GCGTAACC	0.446
ACACCCTA	0.335
GAGTTCGA	0.0349
ACCCCTAA	0.278
AAACCATA	0.202
CCCCCTAG	-0.343
ATCCCTCA	-0.0235
AAATGGGA	-0.0864
CAAAACCC	0.349
ACGGTTGG	-0.0119
GGGTCACA	0.398
GAGGGTCC	0.134

Sequence	PBM E-score
CCCCCTGA	-0.209
AAAAGGGA	-0.0112
GATATATA	0.2
AGAGTCAG	-0.145
CAAGGTGA	0.216
AGTGCCCC	-0.156
CAAGGCGC	-0.141
AACAGCAA	-0.0172
CGGGTTTA	0.205
GCTGGTTA	0.329
GCCTTTAA	0.0959
ACGTCGTA	-0.287
AACCTCGC	0.295
AACCCCGG	0.337
AGCTCGAG	-0.0098
GGGGTCAC	0.428
ATACAATG	0.0742
ACAAAGGG	0.0567
ATTTAACG	0.023
GACCCCAA	0.172
AACTGTTC	-0.0321
ATCGATTC	-0.119
AAACAGGT	0.135
CAAGGGCC	0.0489
GTGCGCCA	-0.175

Sequence	PBM E-score
ACTGAATC	-0.0382
AAACTTAG	0.0118
GATTTAGC	0.118
CGGGTTAA	0.356
GCGGTAGC	0.0107
CGTGATGA	-0.0344
CCACAAGC	0.0428
CCCCTATA	-0.102
CTAGGGAA	-0.037
GGAACCCA	0.171
CTAATGCA	0.132
GCTGCTTA	0.0693
CATAACTA	0.18
GGCCTTAA	0.319
CGTAACAA	0.201
ATGAGAGA	-0.0163
CCGCCCAC	0.0267
AGTTGGTC	0.0383
ATCTGCTG	-0.184
ATTATTTA	0.234
CAGCCCAA	-0.0128
AGTACCTA	0.299
CCCCCTGC	-0.372
ATGAGGTA	0.324
AATAACAT	0.0801

Sequence	PBM E-score
AGGGTCAA	0.416
CTCAGGCA	-0.158
TATCTAGA	0.151
AAAGGTCC	0.245
CCAATTAC	0.103
CAAAGGTC	0.314
GACCCCTA	0.276
ACATAACT	0.149
AACGTTGC	-0.161
AATAACGG	0.169
GCGGTAAA	0.165
CATCTTAA	-0.0359
GCGTCGCC	-0.162
CCCCATTC	-0.0769
ACGCGATC	-0.143
ACCCACAG	0.2
GCGTGACA	-0.136
AACAACCG	0.1
ACAGGTTA	0.398
CGTCTCTA	-0.19
TCGCAACA	-0.0496
CCGGACCG	-0.129
ATCAGGGC	-0.249
AACCCCTA	0.389
ATGGGTCA	0.359

Sequence	PBM E-score
AAACCCAA	0.312
GGTTATAC	0.461
AACAGGGA	0.044
AAAAGTCG	-0.033
ACCCTGAC	0.335
ATTCTCTG	-0.159
ACCATTTC	0.126
CCGCCCCC	-0.343
ACCGCAAC	0.341
CGGACTTC	-0.17
TGATTGAA	0.154
CACCCCTA	0.0983
GACCGCGA	0.259
GACTGTGA	-0.0753
CATGGTGA	0.0149
AGGGTTGA	0.271
CGGGGTTC	0.168
GGCTCAAA	-0.176
CGTTGCGA	-0.126
GAAGGTAC	0.178
GAATGACC	0.338
ACCTCTAG	0.411
GCCCGCGC	-0.0387
AAAGGTCT	0.238
ATACTCTC	-0.15

Sequence	PBM E-score
CACCAAAA	0.235
ACGCATAC	-0.101
GCCGCAAC	0.218
AGGTAACG	0.19
CCTCAATC	0.158
AGACTGAC	-0.202
CAAGTGTA	-0.0404
ACAACCTG	0.23
ACCTTGCG	0.284
AGCCTGAT	-0.177
TCTAGGCA	-0.0489
TATATATA	0.37
GAAACATA	0.318
GAACCCCA	0.291
CCCCCAAA	-0.22
TAGGGTAA	0.396
CACTAGCA	-0.00655
GGGGTATA	0.182
AACCCTAG	0.408
AACCTTAG	0.324
TCTGAGAA	-0.0814
CAGGTTGC	0.0972
CCCCTAGC	-0.167
GATAAACC	0.21
AAAAAGGG	0.243

Sequence	PBM E-score
CAGCGACA	-0.0507
CCACAAGG	0.33
AAAGGTGA	0.25
AGCTGTCC	-0.225
CGCACAAC	0.122
CAAGTGCG	-0.0607
CGGGTTGC	0.18
CGGTTGAA	0.221
GCCCAGAA	-0.0621
CCATCCAG	-0.155
AAAGCAGG	-0.075
GAACAAGC	-0.175
AAGGTCAC	0.417
CTTTTAAC	0.0885
GTCGCGAA	-0.0334
GCATGACC	0.234
CTGGGTAC	0.305
CCTTCATA	0.102
AACCCTGT	0.419
CGGGTCAG	0.28
AAAGTGGA	-0.0378
ACTCTGCA	0.0815
ATTCACTA	0.0664
AAGGTTCC	0.317
ACCTCGAT	0.245

Sequence	PBM E-score
AACAGCGG	-0.195
GAAGGTCA	0.232
AGCTACAT	-0.263
GCATAGAC	-0.117
ATTTGCCG	-0.168
GTACCCCA	0.35
CTGGTTTC	0.124
AACCCGAT	0.31
GTAGGGAA	-0.112
CCCCTCGG	0.34
GGATAAAC	0.149
CGACAGCG	-0.154
AACCTCCT	0.158
ACCCATTG	0.166
AGCTGAGC	-0.185
GTGATTTA	0.193
AGGACCAG	-0.0376
TTCTTAAA	-0.028
AGCCTAAT	-0.212
CTTACTTC	0.00964
CTGAAGCC	-0.31
GACCTTAA	0.324
AGTTACAC	0.0701
AGGTCACT	0.25
ATGGGTTG	0.234

Sequence	PBM E-score
AGGGTTAA	0.461
ACCCCGGC	0.119
CGGTAGTA	0.107
AGGTAACA	0.344
CCTCAGAA	-0.0154
CAGCCCAG	-0.177
TACCCCAA	0.363
ATCCTCTA	-0.118
AAGCTATT	-0.138
ACACTCAA	0.139
AGGGTACC	0.461
AAAGGTAA	0.361
CAACCGCA	0.106
GTCGAGCA	-0.236
ACCCCCAC	-0.286
GCCAGACA	0.0344
CGTGACGC	-0.134
GAGGGGTA	0.245
ACCCTCCG	0.228
CACTACGC	-0.163
CCCTTTTA	0.0826
AGATAACT	-0.118
AAGTAACT	-0.0363
AGGTCTGA	-0.0295
ACCTTTAT	0.352

Sequence	PBM E-score
AAATACCG	0.162
CTACCTTA	0.327
TACAACAA	0.276
TACTGGGA	0.0284
GCGCCTAA	0.0328
TATGGGGA	0.145
AGCATCTA	-0.248
CGATGCCG	-0.11
TTACACAA	0.21
GTTACAAA	0.343
ACTTCAAA	-0.13
ATAACAGC	-0.0193
AACCCTAC	0.357
GCCTTTGA	0.0766
GCCGCATA	0.102
AGACAAAC	-0.0937
ATGTTAAG	-0.0536
GAGTCACC	0.0467
CCGAGCAC	-0.0385
ACCACAAA	0.35
CAAAGAGG	0.0514
TCCCTAGA	-0.0192
ACTCATGC	-0.147
AGGCTAAC	-0.0255
CTCACATC	-0.0546

Sequence	PBM E-score
AAAAAGGA	0.15
AAATGAAA	0.23
ACCCAGCA	0.0307
AAAGGGTA	0.415
CTCAGCAG	-0.129
AGTTGCGA	0.16
CCAACCAC	0.256
TATTAATA	0.0379
GAGGGTTA	0.45
CCCCTCGA	0.169
AAATCCTC	-0.279
GCGGGTCC	-0.0967
GACGCGAA	-0.12
CGGTTACG	0.401
AACCCTCT	0.27
ACAACCAG	0.23
ACCCCATG	0.255
CGGTTAAG	0.289
AATAGGGT	0.374
AAGTGCTA	-0.303
CCAACCCC	0.224
CGTACCAC	0.0803
CCTGGTGA	0.0199
CCAACAGG	0.0645
GGTTACAA	0.455

Sequence	PBM E-score
ACGGTTAC	0.411
CCACAAAA	0.237
AGGGTCCC	0.32
AATTAATA	0.332
AACCTCTT	0.397
ACCCTACT	0.329
AAAAACCC	0.196
GTCCTTAA	0.268
GTATGATA	0.14
CAGCAGAA	-0.0338
CGCCTCAA	-0.107
CAACCCGG	0.213
CTGGTTAC	0.412
ACGTACCG	-0.111
GGTGAACA	-0.231
ATTACCTC	0.32
AATCTCGC	-0.0495
CCCTTAAG	0.335
CTCAACCC	0.201
CCACCTGA	0.0282
AACCAAAA	0.364
ACAGGTTG	0.147
AGGGGTTG	0.337
CATTGGAG	-0.0511
TCGTTAAA	-0.0347

Sequence	PBM E-score
ACCCGGTA	0.329
AAGTACCG	0.134
ATGGTTCA	0.119
CCCTAGGG	0.41
ACCCTTAT	0.404
AAAGGGTG	0.247
CGCTCACG	-0.0384
AGGGGTCC	0.0654
ACAAGCCG	-0.223
ACCCTAGT	0.411
CCCTTATA	0.15
AACAGTCT	-0.14
AGGTCACC	0.37
GAGGTACC	0.432
ATGACCCC	0.385
ACTGCTTC	-0.175
GCTTCCGA	-0.0201
CGAGCGCC	-0.202
AATTAACT	0.0482
